# Where a name gives a salt, the structure may show the parent alone.
# System: UCD52 (cells of a triple-negative basal-like breast cancer xenograft)
# Experiment: cell viability of combination (% of vehicle); higher = less cytotoxic
# Settings: 1 µM; 72 h; partner dose: 10 nM
# Experimental: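 PDX cells were treated for 72 h with each drug at 1 µM plus afatinib (10 nM; 1 µM for WHIM30). Luciferase viability is expressed as percent of vehicle.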
row,Compound,cell viability of combination
1,CNC1CCC(c2ccc(Cl)c(Cl)c2)c2ccccc21.Cl (stereo not given) [Sertraline HCl] + CN(C)C/C=C/C(=O)Nc1cc2c(Nc3ccc(F)c(Cl)c3)ncnc2cc1O[C@H]1CCOC1 [Afatinib],56.4
2,CO[C@H]1/C=C/O[C@@]2(C)Oc3c(C)c(O)c4c(O)c(c(/C=N/N5CCN(C6CCCC6)CC5)c(O)c4c3C2=O)NC(=O)/C(C)=C\C=C\[C@H](C)[C@H](O)[C@@H](C)[C@@H](O)[C@@H](C)[C@H](OC(C)=O)[C@@H]1C [Rifapentine] + CN(C)C/C=C/C(=O)Nc1cc2c(Nc3ccc(F)c(Cl)c3)ncnc2cc1O[C@H]1CCOC1 [Afatinib],72.2
3,CCOC(=O)C1=C(COCCN)NC(C)=C(C(=O)OC)C1c1ccccc1Cl.O=S(=O)(O)c1ccccc1 (stereo not given) [Amlodipine Besylate] + CN(C)C/C=C/C(=O)Nc1cc2c(Nc3ccc(F)c(Cl)c3)ncnc2cc1O[C@H]1CCOC1 [Afatinib],83.6
4,CC(=O)C1(O)Cc2c(O)c3c(c(O)c2C(OC2CC(N)C(O)C(C)O2)C1)C(=O)c1ccccc1C3=O.Cl (stereo not given) [Idarubicin HCl] + CN(C)C/C=C/C(=O)Nc1cc2c(Nc3ccc(F)c(Cl)c3)ncnc2cc1O[C@H]1CCOC1 [Afatinib],24.3
5,CCCCCCCCc1ccc(CCC(N)(CO)CO)cc1.Cl [Fingolimod (FTY720)] + CN(C)C/C=C/C(=O)Nc1cc2c(Nc3ccc(F)c(Cl)c3)ncnc2cc1O[C@H]1CCOC1 [Afatinib],69.9
6,COc1ncc(-c2ccc3nccc(-c4ccnnc4)c3c2)cc1NS(=O)(=O)c1ccc(F)cc1F + CN(C)C/C=C/C(=O)Nc1cc2c(Nc3ccc(F)c(Cl)c3)ncnc2cc1O[C@H]1CCOC1 [Afatinib],15.8
7,Clc1ccc(C(Cn2ccnc2)OCc2ccc(Sc3ccccc3)cc2)c(Cl)c1.O=[N+]([O-])O (stereo not given) [Fenticonazole Nitrate] + CN(C)C/C=C/C(=O)Nc1cc2c(Nc3ccc(F)c(Cl)c3)ncnc2cc1O[C@H]1CCOC1 [Afatinib],59.9
8,CNCCCC12CCC(c3ccccc31)c1ccccc12.Cl [Maprotiline HCl] + CN(C)C/C=C/C(=O)Nc1cc2c(Nc3ccc(F)c(Cl)c3)ncnc2cc1O[C@H]1CCOC1 [Afatinib],61.4
9,Cc1ccc(-n2[nH]c(C)c(NN=C3C=CC=C(c4cccc(C(=O)O)c4)C3=O)c2=O)cc1C [Eltrombopag] + CN(C)C/C=C/C(=O)Nc1cc2c(Nc3ccc(F)c(Cl)c3)ncnc2cc1O[C@H]1CCOC1 [Afatinib],77.1
10,CC(C)c1nc(CN(C)C(=O)NC(C(=O)NC(Cc2ccccc2)CC(O)C(Cc2ccccc2)NC(=O)OCc2cncs2)C(C)C)cs1 (stereo not given) [Ritonavir] + CN(C)C/C=C/C(=O)Nc1cc2c(Nc3ccc(F)c(Cl)c3)ncnc2cc1O[C@H]1CCOC1 [Afatinib],62.5
11,Cl.Nc1ccn(C2OC(CO)C(O)C2O)c(=O)n1 (stereo not given) [Cytarabine hydrochloride] + CN(C)C/C=C/C(=O)Nc1cc2c(Nc3ccc(F)c(Cl)c3)ncnc2cc1O[C@H]1CCOC1 [Afatinib],72.2
12,CCOc1cc2ncc(C#N)c(Nc3ccc(OCc4ccccn4)c(Cl)c3)c2cc1NC(=O)C=CCN(C)C [Neratinib (HKI-272)] + CN(C)C/C=C/C(=O)Nc1cc2c(Nc3ccc(F)c(Cl)c3)ncnc2cc1O[C@H]1CCOC1 [Afatinib],50.9
13,CCOC(=O)c1c(CSc2ccccc2)n(C)c2cc(Br)c(O)c(CN(C)C)c12.Cl [Arbidol HCl] + CN(C)C/C=C/C(=O)Nc1cc2c(Nc3ccc(F)c(Cl)c3)ncnc2cc1O[C@H]1CCOC1 [Afatinib],53
14,O=C(c1ccc(F)c(F)c1Nc1ccc(I)cc1F)N1CC(O)(C2CCCCN2)C1 (stereo not given) [Cobimetinib] + CN(C)C/C=C/C(=O)Nc1cc2c(Nc3ccc(F)c(Cl)c3)ncnc2cc1O[C@H]1CCOC1 [Afatinib],36.5
15,COC(=O)C1=C(C)NC(C)=C(C(=O)OCCN(C)Cc2ccccc2)C1c1cccc([N+](=O)[O-])c1.Cl (stereo not given) [Nicardipine HCl] + CN(C)C/C=C/C(=O)Nc1cc2c(Nc3ccc(F)c(Cl)c3)ncnc2cc1O[C@H]1CCOC1 [Afatinib],69.6
16,CC(C)(C)Cn1c(N)nc2ccc(-c3[nH]c(C(C)(C)C)nc3-c3ccc(F)cc3)nc21.CS(=O)(=O)O.CS(=O)(=O)O + CN(C)C/C=C/C(=O)Nc1cc2c(Nc3ccc(F)c(Cl)c3)ncnc2cc1O[C@H]1CCOC1 [Afatinib],30.3
17,Clc1ccc(CSC(Cn2ccnc2)c2ccc(Cl)cc2Cl)cc1.O=[N+]([O-])O (stereo not given) [Sulconazole Nitrate] + CN(C)C/C=C/C(=O)Nc1cc2c(Nc3ccc(F)c(Cl)c3)ncnc2cc1O[C@H]1CCOC1 [Afatinib],74.1
18,CC1(C)Cc2c(-c3ccccc3)c(-c3ccc(Cl)cc3)c(CC(=O)O)n2C1 [Licofelone] + CN(C)C/C=C/C(=O)Nc1cc2c(Nc3ccc(F)c(Cl)c3)ncnc2cc1O[C@H]1CCOC1 [Afatinib],72.7
19,CO[C@H]1C[C@@H]2CC[C@@H](C)[C@@](O)(O2)C(=O)C(=O)N2CCCC[C@H]2C(=O)O[C@H]([C@H](C)C[C@@H]2CC[C@@H](O)[C@H](OC)C2)CC(=O)[C@H](C)/C=C(\C)[C@@H](O)[C@@H](OC)C(=O)[C@H](C)C[C@H](C)/C=C/C=C/C=C/1C [Rapamycin (Sirolimus)] + CN(C)C/C=C/C(=O)Nc1cc2c(Nc3ccc(F)c(Cl)c3)ncnc2cc1O[C@H]1CCOC1 [Afatinib],42.5
20,Clc1ccc(C(Cn2ccnc2)OCc2ccsc2Cl)c(Cl)c1 (stereo not given) [Tioconazole] + CN(C)C/C=C/C(=O)Nc1cc2c(Nc3ccc(F)c(Cl)c3)ncnc2cc1O[C@H]1CCOC1 [Afatinib],81.8

row,Compound,cell viability of combination
1,CC(C)CC(NC(=O)C(NC(=O)c1cccc(-c2ccccc2)n1)C(C)O)B(O)O (stereo not given) + CN(C)C/C=C/C(=O)Nc1cc2c(Nc3ccc(F)c(Cl)c3)ncnc2cc1O[C@H]1CCOC1 [Afatinib],18.9
2,CC1CC(=O)NN=C1c1ccc(NN=C(C#N)C#N)cc1 (stereo not given) [Levosimendan] + CN(C)C/C=C/C(=O)Nc1cc2c(Nc3ccc(F)c(Cl)c3)ncnc2cc1O[C@H]1CCOC1 [Afatinib],75
3,CC(NCCCc1cccc(C(F)(F)F)c1)c1cccc2ccccc12 (stereo not given) [Cinacalcet] + CN(C)C/C=C/C(=O)Nc1cc2c(Nc3ccc(F)c(Cl)c3)ncnc2cc1O[C@H]1CCOC1 [Afatinib],59.9
4,CC(C)C[C@H](NC(=O)[C@H](Cc1ccccc1)NC(=O)c1cnccn1)B(O)O [Bortezomib] + CN(C)C/C=C/C(=O)Nc1cc2c(Nc3ccc(F)c(Cl)c3)ncnc2cc1O[C@H]1CCOC1 [Afatinib],15.1
5,C=CC(=O)N1CCC(Oc2cc3c(Nc4ccc(Cl)c(Cl)c4F)ncnc3cc2OC)CC1 [Poziotinib] + CN(C)C/C=C/C(=O)Nc1cc2c(Nc3ccc(F)c(Cl)c3)ncnc2cc1O[C@H]1CCOC1 [Afatinib],27.6
6,CCCCc1oc2ccc(NS(C)(=O)=O)cc2c1C(=O)c1ccc(OCCCN(CCCC)CCCC)cc1.Cl [Dronedarone HCl] + CN(C)C/C=C/C(=O)Nc1cc2c(Nc3ccc(F)c(Cl)c3)ncnc2cc1O[C@H]1CCOC1 [Afatinib],63.6
7,COC(=O)NC(C(=O)N1CCCC1c1ncc(-c2ccc(-c3ccc(-c4cnc(C5CCCN5C(=O)C(NC(=O)OC)C(C)C)[nH]4)cc3)cc2)[nH]1)C(C)C (stereo not given) + CN(C)C/C=C/C(=O)Nc1cc2c(Nc3ccc(F)c(Cl)c3)ncnc2cc1O[C@H]1CCOC1 [Afatinib],59.1
8,Cl.O.O=C1Cc2cc(CCN3CCN(c4nsc5ccccc45)CC3)c(Cl)cc2N1 [Ziprasidone hydrochloride monohydrate] + CN(C)C/C=C/C(=O)Nc1cc2c(Nc3ccc(F)c(Cl)c3)ncnc2cc1O[C@H]1CCOC1 [Afatinib],70.3
9,CCCCCCCCOc1ccccc1C(=O)Nc1ccc(C(=O)OCC[N+](C)(CC)CC)cc1.[Br-] [Otilonium Bromide] + CN(C)C/C=C/C(=O)Nc1cc2c(Nc3ccc(F)c(Cl)c3)ncnc2cc1O[C@H]1CCOC1 [Afatinib],78.6
10,O=C(C=Cn1cnc(-c2cc(C(F)(F)F)cc(C(F)(F)F)c2)n1)NNc1cnccn1 + CN(C)C/C=C/C(=O)Nc1cc2c(Nc3ccc(F)c(Cl)c3)ncnc2cc1O[C@H]1CCOC1 [Afatinib],52.2
11,CN(C)c1ccc(C(=C2C=CC(=[N+](C)C)C=C2)c2ccc(N(C)C)cc2)cc1.[Cl-] [Crystal Violet] + CN(C)C/C=C/C(=O)Nc1cc2c(Nc3ccc(F)c(Cl)c3)ncnc2cc1O[C@H]1CCOC1 [Afatinib],41
12,CCCCCCCCCCCCCCCCOP(=O)([O-])OCC[N+](C)(C)C [Miltefosine] + CN(C)C/C=C/C(=O)Nc1cc2c(Nc3ccc(F)c(Cl)c3)ncnc2cc1O[C@H]1CCOC1 [Afatinib],69.5
13,CC(Oc1cc(-c2cnn(C3CCNCC3)c2)cnc1N)c1c(Cl)ccc(F)c1Cl [(R)-Crizotinib] + CN(C)C/C=C/C(=O)Nc1cc2c(Nc3ccc(F)c(Cl)c3)ncnc2cc1O[C@H]1CCOC1 [Afatinib],48.3
14,COc1nc2ccc(Br)cc2cc1[C@@H](c1ccccc1)[C@@](O)(CCN(C)C)c1cccc2ccccc12 [Bedaquiline fumarate] + CN(C)C/C=C/C(=O)Nc1cc2c(Nc3ccc(F)c(Cl)c3)ncnc2cc1O[C@H]1CCOC1 [Afatinib],91.2
15,CC(C)COc1ccc(CNC(=O)N(Cc2ccc(F)cc2)C2CCN(C)CC2)cc1 [Pimavanserin] + CN(C)C/C=C/C(=O)Nc1cc2c(Nc3ccc(F)c(Cl)c3)ncnc2cc1O[C@H]1CCOC1 [Afatinib],65.2
16,COc1cc2ncnc(Nc3ccc(F)c(Cl)c3)c2cc1NC(=O)C=CCN1CCCCC1 + CN(C)C/C=C/C(=O)Nc1cc2c(Nc3ccc(F)c(Cl)c3)ncnc2cc1O[C@H]1CCOC1 [Afatinib],33
17,CNCCC(Oc1cccc2ccccc12)c1cccs1.Cl (stereo not given) [Duloxetine HCl] + CN(C)C/C=C/C(=O)Nc1cc2c(Nc3ccc(F)c(Cl)c3)ncnc2cc1O[C@H]1CCOC1 [Afatinib],59.8
18,COC1=C(OC)C(=O)C(CCCCCCCCCCO)=C(C)C1=O [Idebenone] + CN(C)C/C=C/C(=O)Nc1cc2c(Nc3ccc(F)c(Cl)c3)ncnc2cc1O[C@H]1CCOC1 [Afatinib],62.7
19,CCOc1cc2ncc(C#N)c(Nc3ccc(F)c(Cl)c3)c2cc1NC(=O)C=CCN(C)C [Pelitinib (EKB-569)] + CN(C)C/C=C/C(=O)Nc1cc2c(Nc3ccc(F)c(Cl)c3)ncnc2cc1O[C@H]1CCOC1 [Afatinib],28.6
20,Clc1ccc(C(Cn2ccnc2)OCc2c(Cl)cccc2Cl)c(Cl)c1.O=[N+]([O-])O (stereo not given) [Isoconazole nitrate] + CN(C)C/C=C/C(=O)Nc1cc2c(Nc3ccc(F)c(Cl)c3)ncnc2cc1O[C@H]1CCOC1 [Afatinib],78.3

# Source: the supplement of paper PMC6992640
